We go through 92 molecules from PubChem BioAssay AID588497 (NMMLSC, 2011).

Molecules are shown by their SMILES. In all, about 360,000 compounds went through this assay and about 780 (0.22%) were called active. Roughly 4% stayed inconclusive and do not appear here. The sample holds actives, similar compounds and a random draw of the others, so the mix is not that of the screen. Rule as the data show it: active = inhibition above about 35% (passing the limit was not always enough); inconclusive = no clear call, values can overlap the other calls.

For the test, the system named is Botulinum neurotoxin type F light chain protease (Clostridium botulinum). Description: BoNT/F light chain protease inhibitors, primary screen, biochemical, flow cytometry, MLPCN library (AID 588497). Also: plate controls were buffer without enzyme for full effect and enzyme alone for no effect. To be noted: Multiplex microsphere protease cleavage assay, at 10 µM, active compounds read high.
The inhibition is the change of the read-out against control, counted positive when it falls. With `COc1ccccc1CNC(=O)C1Cc2ccccc2C(=O)O1` (configuration not stated), the inhibition was 40.9% (active).

As to `COc1ccccc1-n1cn[nH]c1=S`, the inhibition is 0.3% (inactive).

Consider `CC(=O)Nc1cc(-c2ccccc2F)cn2c(-c3cccc(C(F)(F)F)c3)cnc12`, for which the inhibition is 1.3% (inactive).

With `COC(=O)[C@]12CCCCC=C1N(CCC1=CCCCC1)C(=O)[C@H](CC(=O)NCC1CCCCC1)C2`, the inhibition was 5.5% (inactive).

As for `O=C(Cc1ccccc1[N+](=O)[O-])N1CCN(Cc2ccc3c(c2)OCO3)CC1`, the inhibition is -12.3% (inactive).

Consider `COc1ccc(-c2coc3c(C(=O)NC(C)C)cccc23)c(C)c1`, for which the inhibition was -5.4% (inactive).

Turning to `Oc1ccccc1N1CCN(C(=S)NCc2ccccc2)CC1`, the inhibition was -13.6% (inactive).

For `Cc1ccc2nc(-c3ccccc3)c(CC3CCCCC3)n2c1`, the inhibition was -7.4% (inactive).

Take `COc1cccc(NC(=O)N2C3CCCC2CC(NC(C)=O)C3)c1` (configuration not stated): the inhibition is 28.5% (inactive).

Turning to `Cc1cc(=O)oc2c3c(cc(OCC(=O)NCC(O)c4ccccc4)c12)OC(C)(C)CC3` (configuration not stated), the inhibition is -2% (inactive).

Consider `Cc1ccc(CC2(C)C(=O)Nc3ccc(OC(F)(F)F)cc32)cc1` (configuration not stated), for which the inhibition was -5% (inactive).

Regarding `COc1ccc(CN2C3CCCC2CC(NC(=O)c2cccc(F)c2)C3)cc1` (configuration not stated), the inhibition was -2.5% (inactive).

With `CCCCOCCCNC(=O)C[C@@H]1C[C@@]2(C(=O)OC)CCCCC=C2N(CCC2=CCCCC2)C1=O`, the inhibition is 7.8% (inactive).

With `Cc1cc(C)c(S(=O)(=O)NN=C2c3ccccc3[C@H]3Cc4csc[n+]4[C@@H]23)c(C)c1`, the inhibition is -7.5% (inactive).

Regarding `CN(C)c1ccc(C=C2C(=O)OC3(CCCC3)OC2=O)cc1`, the inhibition was 6.6% (inactive).

As for `O=C(c1snnc1-c1ccccc1)N1CCOCC1`, the inhibition is -9% (inactive).

For `Nc1ccccc1Sc1cc(Cl)nnc1Cl`, the inhibition is 82.9% (active).

With `CN1CCN(CC#CCC2(O)c3ccccc3-c3ccccc32)CC1`, the inhibition was -6.9% (inactive).

Take `CCCCCn1nnnc1-c1nc2cc3ccccc3cc2[nH]c1=O`: the inhibition is 4.1% (inactive).

With `Cc1cccc(C)c1NC(=S)N1CCCCCC1`, the inhibition was 4.7% (inactive).

Consider `Fc1cccc(Cc2c(-c3cccc(Cl)c3)nc3ccc(Br)cn23)c1`, for which the inhibition was 12.2% (inactive).

In the case of `CCc1nc2ccc(C(=O)Nc3cccc(OC)c3)cn2c1N(CCC(C)C)CCN(C)C`, the inhibition is 3% (inactive).

Consider `COc1cncc(-c2cnc3sc(NCCc4ccccn4)nn23)c1`, for which the inhibition is -4.1% (inactive).

`CCC(C)(C(=O)NC1CCCCC1)N(C)C(=O)c1ccc2c(c1)OCO2` (configuration not stated): the inhibition is 4% (inactive).

With `COc1ccccc1CNC(=O)C1CCN(S(C)(=O)=O)CC1`, the inhibition is -1.3% (inactive).

Consider `COc1ccc(Cl)cc1-c1cc(C(=O)Nc2cc(OC)c(OC)c(OC)c2)[nH]n1`, for which the inhibition was -0.6% (inactive).

For `OC(c1ccc(Cl)c(F)c1)c1ncc(-c2ccccc2Cl)[nH]1` (configuration not stated), the inhibition is -8.1% (inactive).

For `CC1=C(C(=O)N(C(C)C)C(C)C)CC(CC(=O)NCCCCc2ccccc2)C(=O)N1CCC1=CCCCC1` (configuration not stated), the inhibition was -9.4% (inactive).

On to `COc1ccc(-n2c(-c3ccc(Cl)cc3)n[nH]c2=S)c(OC)c1`, for which the inhibition was -4.7% (inactive).

As to `O=S1(=O)N=C(N(CCO)/N=C/c2ccccc2F)c2ccccc21`, the inhibition was 74.7% (active).

With `CCCCC[C@H](C)N1C[C@@H](COCc2ccccc2)Oc2cc(N3CC[C@@H](N(C)C)C3)ccc2S1(=O)=O`, the inhibition is -14% (inactive).

For the molecule `FC(F)(F)Oc1ccccc1C(c1nnnn1C1CCCCC1)N1CCN(C/C=C/c2ccccc2)CC1` (configuration not stated), the inhibition was -16.7% (inactive).

As to `Cc1ccc(C(NC(=O)C2CCN(CCOc3ccc(Cl)cc3Cl)CC2)c2ccccn2)cc1` (configuration not stated), the inhibition was 4.2% (inactive).

Take `C=CCN(CC=C)S(=O)(=O)c1ccc(C(=O)Nc2nc3c(s2)CCc2ccccc2-3)cc1`: the inhibition was -8.2% (inactive).

As for `CC(C)N(CC#CCC1(O)c2ccccc2-c2ccccc21)C(C)C`, the inhibition was 37.1% (active).

Take `O=C(NCCc1c[nH]c2ccccc12)C1CCN(Cc2ccc(Br)cc2)CC1`: the inhibition is -27.7% (inactive).

On to `COc1ccc(CC(N)c2csc(NC(=O)NC(c3ccccc3)c3ccccc3)n2)cc1` (configuration not stated), for which the inhibition was -27.6% (inactive).

For `O=S(=O)(NC1CCCCC1N1CCCCC1)c1ccc(Cl)cc1` (configuration not stated), the inhibition was 24.7% (inactive).

Consider `Cc1cccc(-c2cnc(C(O)c3ccc4ccccc4c3)[nH]2)c1` (configuration not stated), for which the inhibition was -3.1% (inactive).

On to `NNC(=O)CNC(c1ccccc1)c1cc(Cl)ccc1NC(=O)c1ccccc1` (configuration not stated), for which the inhibition is 43.2% (active).

As for `CCN(CC)C(=O)CN(c1cccc(OC)c1)S(=O)(=O)c1ccc(C)cc1`, the inhibition was -9.7% (inactive).

Regarding `O=C(CCC(=O)N1CCN(S(=O)(=O)c2ccccc2)CC1)NC1CCCc2ccccc21` (configuration not stated), the inhibition was 7.9% (inactive).

In the case of `CCCc1nc2c3ccccc3ccn2c1Cc1ccccc1C(F)(F)F`, the inhibition was 1% (inactive).

With `CCOC(=O)[C@]12CCC=C1N(Cc1ccco1)C(=O)[C@H](CC(=O)NCc1cccc(C(F)(F)F)c1)C2`, the inhibition is -2.2% (inactive).

In the case of `Cc1nc2c(OCc3cccc(Cl)c3)cccn2c1N(C)CC1CC1`, the inhibition was -6.3% (inactive).

As to `C=C1C(=O)OC2C1CCC(C)=CCCC1(C)OC21` (configuration not stated), the inhibition was -2.6% (inactive).

On to `COc1ccccc1CNC(=O)[C@@H]1CCCN1C(=O)[C@@H]1Cc2ccccc2CN1C(=O)OC(C)(C)C`, for which the inhibition is -3.1% (inactive).

Consider `COc1ccc(CNC(=O)CN(c2ccc(OC)c(Cl)c2)S(=O)(=O)c2ccc(C)cc2)cc1`, for which the inhibition was -6.9% (inactive).

Take `Cc1cc(C(=O)NNC(=O)CCC2CCCCC2)c(C)o1`: the inhibition was 0.3% (inactive).

Take `CCCCc1c(-c2ccc(Br)cc2)ncn1CCc1ccccc1OC`: the inhibition is -3.2% (inactive).

Regarding `O=C(Nc1nnc(CCc2ccccc2)s1)C1CCCO1` (configuration not stated), the inhibition was 37% (active).

As for `Oc1cccc2cc(-c3ccncc3)cnc12`, the inhibition is -5.1% (inactive).

For the molecule `Cc1ccc2[nH]c(=O)c(CN(CCCN(C)C)C(=O)Nc3cccc(Cl)c3)cc2c1`, the inhibition is 1% (inactive).

In the case of `COC(=O)c1sccc1NC(=O)CCC1CCCC1`, the inhibition is 1.8% (inactive).

For `CN(Cc1cn(Cc2ccc(C(F)(F)F)cc2)nn1)C1CN(Cc2cn(Cc3ccc(C(F)(F)F)cc3)nn2)S(=O)(=O)C1` (configuration not stated), the inhibition was -10.7% (inactive).

`CCc1nc2c(OCc3ccc(C(F)(F)F)cc3)cccn2c1N(C)C(=O)CC(C)C`: the inhibition was 0.4% (inactive).

With `CC(=NNC(=S)N1CCCCCC1)c1ccccn1`, the inhibition is 55% (active).

With `Cc1ccc(Cc2c(-c3ccc(Cl)cc3)nc3c4ccccc4ccn23)cc1`, the inhibition was -5.5% (inactive).

As for `CCOC(=O)C1=CCC2C(=O)N(Cc3ccccc3)C(=O)C12` (configuration not stated), the inhibition is 7.8% (inactive).

As for `CC1(C)CC(=O)C=C(N2CCCC2)C1`, the inhibition was 43.8% (active).

Consider `CCCCN(C=O)c1c(CC)nc2c(OCCC3CCCCC3)cccn12`, for which the inhibition was -1.8% (inactive).

Take `CC(C)C[C@@H](COCc1ccc(Cl)cc1)N1CCN(C(=O)c2ccc(Cl)cc2Cl)CCC1=O`: the inhibition was -2.4% (inactive).

On to `Cc1cccnc1C(NC(=O)C1CCN(Cc2ccc(Cl)c(Cl)c2)CC1)c1ccc(Cl)cc1` (configuration not stated), for which the inhibition is -0.6% (inactive).

As for `C/C(=N\NC(=O)c1ccccc1F)c1ccccn1`, the inhibition is -0.7% (inactive).

With `COc1ccccc1N1CCN(CC(=O)NC(=O)NCc2ccco2)CC1`, the inhibition is -6.6% (inactive).

For the molecule `CC(NCC(=O)Nc1cc(Cl)cc(Cl)c1)c1ccccc1` (configuration not stated), the inhibition is 2.2% (inactive).

Regarding `COc1cc(N2CCCC2)c(OC)cc1/C=C(/C#N)c1cccc(Br)c1`, the inhibition is 169% (active).

On to `COc1ccc(/C=N/N(C)C2=NS(=O)(=O)c3ccccc32)cc1OC`, for which the inhibition was -14.8% (inactive).

For `COc1cc(/C=C2\SC(=S)N(Nc3ncc(C(F)(F)F)cc3Cl)C2=O)cc(OC)c1OC`, the inhibition is 43.1% (active).

Take `COc1ccc(CC(N)c2csc(NC(=O)Cc3ccccc3)n2)cc1` (configuration not stated): the inhibition is -9.3% (inactive).

Take `O=C(NCCc1ccc(Cl)cc1)C1CCCN1C(=O)NCc1ccccc1` (configuration not stated): the inhibition is -20.3% (inactive).

`COc1cccc(CNc2nc(NCc3ccccc3OC)nc3ccsc23)c1`: the inhibition is -10.7% (inactive).

Turning to `CCCCCCCCN1C(=O)[C@H](CC(=O)NCc2cccc3ccccc23)C[C@@]2(C(=O)OC)CCCCC=C12`, the inhibition is -5.2% (inactive).

Take `CC(=O)Nc1cc(-c2cccc(CO)c2)cn2c(-c3cccc(C(F)(F)F)c3)cnc12`: the inhibition was 0.9% (inactive).

`Cc1cc(O)c(C(=O)/C=C/c2c(F)c(F)c(F)c(F)c2F)c(=O)o1`: the inhibition was 39.9% (active).

With `Cc1ccc(NS(=O)(=O)c2cc3c(cc2Br)NC(=O)CO3)cc1C`, the inhibition is 0.3% (inactive).

`CC(C)Nc1nc(NCCOc2ccccc2Cl)c2sccc2n1`: the inhibition is -12.7% (inactive).

In the case of `CCc1nc2c(OCCC3CCCCC3)cccn2c1N(C)C(=O)c1ccco1`, the inhibition was 1.8% (inactive).

Take `CCOC(=O)C(C)n1cnc2c(nnn2-c2cccc(OC)c2)c1=O` (configuration not stated): the inhibition was 18.5% (inactive).

For `O=S(=O)(NC1CCCCC1N1CCC(O)CC1)c1ccc(Cl)cc1` (configuration not stated), the inhibition was 110% (active).

On to `CC1(C)CC(=O)C=C(N2CCOCC2)C1`, for which the inhibition was -0.6% (inactive).

Regarding `OC[C@@H]1CN(Cc2ccc(-c3ccccc3)cc2)C[C@H](n2cnc3c(NC4CCCC4)ncnc32)O1`, the inhibition is -4.6% (inactive).

With `COC(=O)CN(c1nc(C)c(Cl)c(OC)n1)S(=O)(=O)c1ccc(C)cc1`, the inhibition is 41.2% (active).

As for `CCOc1ccc(NC(=O)CC(Cc2ccc(Cl)cc2)C(=O)O)cc1` (configuration not stated), the inhibition is 42.9% (active).

As to `CCOCCC(=O)Nc1ccc2c(c1)c(=O)n(C)n2-c1ccc2ccccc2c1`, the inhibition is -6% (inactive).

Turning to `COc1ccccc1-c1cnn2c(N3CCOCC3)cc(C)nc12`, the inhibition is 38.5% (active).

As for `Nc1nc2c(Br)ccc(Br)c2cc1C(=O)NCCc1ccccc1`, the inhibition is -1% (inactive).

As for `CCOc1ccc(NC(=O)CC2NCCNC2=O)cc1` (configuration not stated), the inhibition is -3.7% (inactive).

As to `NC(Cc1ccc(F)cc1)c1csc(Nc2nncc3ccccc23)n1` (configuration not stated), the inhibition was -21.6% (inactive).

Regarding `CCOc1nnc(C)c2c(C)n(-c3cccc(Cl)c3)nc12`, the inhibition is 46.5% (active).

On to `CC(C)Cc1nnc(NC(=O)CCNC(=O)c2ccccc2Cl)s1`, for which the inhibition was -5.1% (inactive).

With `O=C(CN1CCN(c2ccccc2O)CC1)NC(=O)NCc1ccccc1`, the inhibition was 69.8% (active).
